CHX counter = affects cycloheximide protein synthesis inhibition readout, counter-screen | cell reporter, cycloheximide protein synthesis inhibition counterscreen | max response, % | 12% of 300,000 active; in the data active = max response mostly above about 13%, no sharp cut-off; inactive = mostly below about 14%; note: read at 38.3 µM for the half of the compounds with a filed dose; 0% is about no effect
LmPK inhibitor = LmPK (Leishmania mexicana) enzyme inhibition | AID 1721 | Q27686 | Potency, µM (doses to about 57.5 µM), for the others: top-dose activity change, negative = inhibition, most hits filed as inhibitors | purified LmPK, Kinase-Glo ATP luminescence, 1 h | 0.37% of 290,000 active; note: potency is the fitted concentration of half-maximal effect; % is set by controls: 0 for no effect and ±100 for the full control effect
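Screened at intermediate enzyme activity to detect both inhibitors and activators: LmPK at 0.1 nM, with a 0.5 nM enzyme column as activation reference. PEP 0.5 mM, ADP 0.1 mM; ATP detected by luminescence after 1 h.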
Shiga inhibitor = blocks Shiga toxin action in Vero cells | inhibition, % at 38.7 µM | Vero cells, Shiga toxin protein synthesis inhibition reporter | 9.2% of 290,000 active; in the data active = inhibition mostly above about 28%, no sharp cut-off; inactive = mostly below about 43%; note: 0% is about no effect
Tb PYK inh = inhibitors of Trypanosoma brucei pyruvate kinase; 0.12% of 410,000 active; Q57TT1; AID 624173; TbPYK enzyme, Kinase-Glo Plus ATP luminescence, 45 min; Potency, µM (series often up to 76.8 µM), without a hit: at the highest dose activity, negative = inhibition, usual class: inhibitors; note: potency is the fitted concentration of half-maximal effect; % is set by controls: 0 for no effect and ±100 for the full control effect; nearly all actives have a fitted effect of over 50% in size
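Glycolytic pyruvate kinase of T. brucei was incubated with substrate, test compound and 130 uM ADP for 45 minutes at room temperature. Luminescent Kinase-Glo Plus signal was measured after 10 minutes.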
Sm TGR block = blocks Schistosoma mansoni thioredoxin glutathione reductase | purified TGR, DTNB reduction, TNB absorbance 405 nm | Q962Y6 | Potency, µM (doses to about 114 µM), for inactives: top-dose activity change, negative = inhibition, hits mostly inhibitors | 3% of 360,000 active; note: potency is the fitted concentration of half-maximal effect; % is set by controls: 0 for no effect and ±100 for the full control effect; nearly all actives have a fitted effect of over 60% in size
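TGR 20 nM + NADPH 100 uM (dispensed conc.), cpd preinc 15 min RT; start with NADPH (500 uM addition) then DTNB (15 mM addition). Kinetic TNB absorbance, 405 nm filter. Four-parameter Hill fit across titration.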
FBPA Giardia inh = blocks Giardia fructose-bisphosphate aldolase activity | AID 2451 | 0.71% of 290,000 active | Potency, µM (titrated, usually from 59.6 µM), for inactives: top-dose activity, negative = inhibition, most hits filed as inhibitors | A8B2U2 | purified Giardia FBPA; note: potency is the fitted concentration of half-maximal effect; % is set by controls: 0 for no effect and ±100 for the full control effect; nearly all actives have a fitted effect of over 55% in size
Target sequence (A8B2U2 whole entry, looked up): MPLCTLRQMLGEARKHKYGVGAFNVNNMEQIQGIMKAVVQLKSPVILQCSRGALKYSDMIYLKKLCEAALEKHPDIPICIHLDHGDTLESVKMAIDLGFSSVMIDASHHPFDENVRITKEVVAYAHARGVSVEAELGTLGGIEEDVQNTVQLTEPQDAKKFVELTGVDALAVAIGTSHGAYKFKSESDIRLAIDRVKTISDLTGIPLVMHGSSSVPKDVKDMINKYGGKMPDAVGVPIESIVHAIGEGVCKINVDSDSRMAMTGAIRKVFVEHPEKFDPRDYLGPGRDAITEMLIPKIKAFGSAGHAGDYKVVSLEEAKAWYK
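Giardia FBPA (40 nM reagent) was preincubated 10 min at RT with compound (up to 57.5 uM final), then substrate plus GAPDH/TPI/NAD/arsenate coupling system with diaphorase/resazurin was added; resorufin fluorescence (525/598 nm) was read after 20 min.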
* marks the source's active call; other numbers are inactive results; ? = inconclusive; . = no result shown; + = active, no number; [ ] = remark or other dose. Only a selection was taken, and hits are over-represented in it overall. Unless noted, calls come from the whole dose curve; as a rule, active = well fitted curve in the direction sought with a large enough effect; inconclusive = small, poorly fitted or top-dose-only effect, or another doubt; inactive = no such curve, though single readings can be large; an effect the other way counts as inactive or inconclusive.

SMILES	CHX counter	LmPK inhibitor	Shiga inhibitor	Tb PYK inh	Sm TGR block	FBPA Giardia inh
S=C1NCN(C2CCCCC2)CN1Cc1ccccc1	-5	0%	-9	-2%	-3%	4%
CC(=O)c1ccc(NC(=O)c2cnc(N3CCCC3)nc2C)cc1	.	.	.	-21%	5%	.
CC(CC1C(C#N)=C(N)OC2=C1C(=O)CCC2)c1ccccc1 (stereo not drawn)	-2	1%	-12	-5%	1.3µM*	-17%
Cc1ccc(NC(=O)NC2CCCCCCC2)cc1C	27	0%	19	2%	0%	.
COc1ccc(CCNCc2c(C(=O)O)c(C)n(Cc3c(F)cccc3Cl)c2C)cc1OC	.	.	.	-3%	-18%	.
Cc1ccc(OCC(=O)Nc2nnc(S(=O)(=O)N3c4ccccc4CC3C)s2)cc1 (stereo not drawn)	.	.	.	1%	10%	.
CCn1c(SCc2nc3ccccc3[nH]2)nnc1-c1cccs1	2	3%	-7	-8%	4%	?
COc1ccc(CN(C(=O)c2ccccc2F)C2CCS(=O)(=O)C2)cc1 (stereo not drawn)	.	.	.	1%	3%	.
Cc1cc2c(=O)n(Cc3ccco3)c(SCC(=O)NCc3ccco3)nc2s1	-2	5%	1	?	0%	1%
CCCc1cc(=O)oc2c3c(ccc12)OCN(Cc1ccccc1OC)C3	.	.	.	0%	-2%	.
Nc1nc(-c2ccccn2)nc(N)c1Cc1ccccc1F	38*	-9%	78*	-4%	0%	0%
Cc1ccc(/C=C2/C(=O)ON=C2c2ccccc2)o1	9	-1%	16	?	5µM*	?
O=C(c1cc(-c2cccs2)on1)N1CCCc2ccccc21	39*	3%	73*	2%	-1%	7%
CC(C)OC(=O)c1ccc(NC(=O)CSc2nc3ncccc3[nH]2)cc1	23*	1%	46*	-5%	.	-7%
COc1ccc(NC(=O)c2ccc3c(c2)OCO3)cc1Cl	66*	-20%	76*	-1%	6%	-8%
Cc1ccc(S(=O)(=O)NCCC(=O)N2CCOCC2)cc1C	.	.	.	-11%	2%	.
Clc1ccc2nc3c4ccccc4cnn3c2c1	62*	-27%	117*	-9%	.	3%
CCCCc1nnc(NC(=O)c2nc3nccc(C)n3n2)s1	3	-2%	7	5%	30%	?
O=C(NCC1CCCO1)c1cc(-c2ccc(F)cc2)no1 (stereo not drawn)	45*	-7%	97*	-4%	-5%	.
Cc1ccc(-n2nc(C)c3c2OC(N)=C(C#N)C3c2ccoc2)cc1 (stereo not drawn)	25*	15%	52	-3%	?	-11%
COc1ccc(S(=O)(=O)N2CCC(C(=O)NCC3CCCO3)CC2)cc1 (stereo not drawn)	8	0%	51*	-14%	-7%	1%
Cc1ccc(/C(O)=C/c2nc3ccccc3oc2=O)cc1	32*	?	68*	-12%	0%	-18%
CCOC(=O)CN1N=C(/C=C/c2ccc(C)cc2)CCC1=O	21	5%	47*	-3%	4%	-1%
CC(C)(C)c1ccc(C(=O)NNC(=O)C(=O)N2CCCCC2)cc1	17*	-3%	39*	-15%	4%	2%
CNC(=S)N/N=C/c1c(C)nn(-c2ccc(F)cc2)c1Cl	11	-2%	6	2%	-7%	0%
SMILES	CHX counter	LmPK inhibitor	Shiga inhibitor	Tb PYK inh	Sm TGR block	FBPA Giardia inh
COc1ccc(CCNc2nc(-c3ccncc3)cs2)cc1OC	8	1%	15	-2%	2%	-9%
N/C(=N\OC(=O)c1cc(Cl)ccc1Cl)c1ccccn1	25*	-21%	64*	-4%	-13%	-7%
CCCC12CN3CC(CCC)(CN(C1)C3c1ccc(OCc3ccccc3)cc1)C2=O (stereo not drawn)	.	.	.	-8%	3%	.
Cc1nc(C)c(C(=O)N/N=C/c2ccco2)s1	10	3%	-4	4%	-15%	0%
O=C1C(Cl)=C(NC2CCCCC2)C(=O)N1c1ccc(Cl)cc1	25*	0%	53*	2%	4%	-1%
CC(C)(C)n1ncc2c(=O)n(CC(=O)NCc3ccco3)cnc21	46*	1%	67*	1%	45µM*	6%
O=C(CCl)NC(=O)NC12CC3CC(CC(C3)C1)C2	-3	-5%	-8	0%	8.9µM*	-13%
CC(=O)Cc1nsc(NC(=O)c2cccc(F)c2)n1	41*	-15%	72*	-3%	-20%	-10%
O=c1c2ccccc2cnn1-c1ccc(Cl)nn1	18*	-5%	42*	5%	11%	0%
CCOc1ccc(-c2nnc(SCC(=O)NCc3ccccc3)o2)cc1	.	.	.	-10%	-3%	.
O=c1c2oc3ccccc3c2ncn1Cc1ccccc1F	30*	6%	33	7%	7%	6%
CCCc1cc(N2CCOCC2)n2ncc(-c3ccccc3)c2n1	39*	2%	58*	-6%	1%	4%
Cc1ccc(CCNC(c2ccc(F)cc2)c2nnc(-c3ccccc3Cl)o2)cc1 (stereo not drawn)	.	.	.	-3%	2%	.
CCc1ccc(N(C)S(=O)(=O)c2ccc3[nH]cc(C(=O)NCC4CCCO4)c(=O)c3c2)cc1 (stereo not drawn)	.	.	.	3%	-5%	.
COc1ccc(/C=C2\CC/C(=C\c3ccc(OC)c(OC)c3)C2=O)cc1OC	8	-14%	2	0%	-2%	-8%
Cc1ccc(NC(=O)Cn2c(=O)oc3cc(S(=O)(=O)N4CCCCCC4)ccc32)cc1Cl	.	.	.	6%[15.4 µM]	15%	.
COc1ccc(NC(=O)CSc2nc(-c3ccco3)nc3cc(=O)[nH]n23)cc1	.	.	.	0%	10µM*	.
CCN(CC)CCCNC(=O)CCCn1ncn2c(cc3occc32)c1=O	.	.	.	-2%	0%	.
CCOC(=O)Cn1c(=O)n(CC2CCCO2)c2nc(-c3ccccc3F)nc(C(N)=O)c21 (stereo not drawn)	.	.	.	-7%	-8%	.
O=C(O)c1cccc(N/N=C/c2ccc(F)c(F)c2)c1	95*	0%	+	-2%	-9%	-1%
O=C(Nc1ccccc1C(F)(F)F)N1CCC(CN2CCc3ccccc3C2)CC1	.	.	.	8%	-1%	.
O=C(Oc1ccccc1)N1CCCC1	-3	-6%	1	2%	-5%	12%
COC(=O)c1ccc(COc2cc(O)c3c(c2)OC(C)(C)CC3=O)cc1	17	9%	-4	-7%	2%	1%

High-throughput results: PubChem, National Center for Advancing Translational Sciences (NCATS)
